High-throughput results (PubChem BioAssay)
Rows were chosen to be rich in hits. Some 4.9% of all compounds tested hit in one or more screens of this group.
HSF1 activator = HSF-1 activators, primary screen, NIH3T3-HGL cells, MG132 stress, luminescence, single point; NIH3T3-HGL HSF-1 luciferase reporter, 8 h; 100% = twice DMSO control signal; activation, % at 9 µM; 1.7% of 300,000 active; AID 504408, 2011;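 active = mean replicate activation of at least 50% with a set share of replicates each reaching 50%; inconclusive = only one of those two conditions met; inactive = mean below 50% and too few replicates reaching it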;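 also: 0% = median of the neutral control wells and 100% = twice that signal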
HSF1 inh = HSF1 inhibitors in luciferase reporter cells, primary screen, cell-based, NIH3T3, luminescence | activity change, negative = inhibition, % at 7.5 µM (by protocol) | AID 2098, 2009 | 0.77% of 300,000 active | NIH3T3-HGL HSE-luciferase, MG132-induced, luminescence 8 h; active compounds read low;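 active = more than half of replicate wells show activity change below -50%, luminescence cut by over half; inconclusive = some wells, but at most half, below -50%; inactive = no replicate well below -50%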;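 also: luciferase reports HSF-1 transcriptional activity via heat shock element; 0% = median of DMSO wells and -100% = zero luminescence signal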
Platelet DG rel = inhibitors of platelet dense granule secretion, primary screen, cell-based, MLPCN, human platelets; AID 1663, 2009; human platelet-rich plasma, SFLLRN dense granule ATP release, luminescence; inhibition, %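 (compounds screened at 7.5 µM in platelet-rich plasma)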; 0.22% of 300,000 active;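 active = mean replicate score, as percent of positive control, at or above 50; inconclusive = mean below 50 but at least one replicate at or above 50; inactive = mean and every replicate below 50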
MPTP inh = mitochondrial permeability transition pore inhibitors, primary screen, biochemical, isolated mouse mitochondria, absorbance; Ca2+ swelling absorbance, 30 min; inhibition, % at 10 µM; 1.4% of 360,000 active; AID 602449, 2012;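 active = inhibition of 50% or more, scaled per plate between neutral and stimulator controls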;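 also: 0% = DMSO wells given calcium and 100% = 1 mM EGTA wells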
HSP90 inh = HSP90 inhibitors, primary screen, cell lysate, luminescence. Heat shock protein HSP 90 (rabbit reticulocyte lysate; luciferase refolding). Rabbit reticulocyte lysate, luciferase refolding luminescence, 3 h. inhibition, % at 5.6 µM. 0.91% of 290,000 active. AID 1789, 2009;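 active = inhibition above the screen-wide mean plus 3 SD, computed separately per campaign, cut at about 16% in these data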;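 also: 0% = DMSO wells and 100% = 60 µM geldanamycin wells; inhibitors lower the luminescence because luciferase stays unfolded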
dFosB act = activators of delta FosB homodimer, primary screen, biochemical, fluorescence polarization, TAMRA-CDK5 oligo, single point; Protein FosB (Mus musculus), P13346; purified delta FosB; percent of positive-control signal above neutral wells; activation, % at 25 µM; 0.99% of 340,000 active;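 active = mean activation above about 17%, with every replicate also reaching it, limit read from the data, passing the limit was not always enough; inconclusive = only one of the two conditions met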
Target sequence (P13346 whole entry, looked up): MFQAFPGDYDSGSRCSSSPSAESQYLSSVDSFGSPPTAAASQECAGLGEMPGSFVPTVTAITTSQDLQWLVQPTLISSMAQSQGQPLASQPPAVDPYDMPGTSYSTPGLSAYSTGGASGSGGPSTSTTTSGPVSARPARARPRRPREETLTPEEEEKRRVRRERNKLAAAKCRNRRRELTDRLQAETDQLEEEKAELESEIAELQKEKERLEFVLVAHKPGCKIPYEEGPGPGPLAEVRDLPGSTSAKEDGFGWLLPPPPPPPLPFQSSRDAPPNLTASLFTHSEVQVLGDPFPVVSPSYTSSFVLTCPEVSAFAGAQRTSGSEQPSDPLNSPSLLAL
An asterisk follows results filed as active; ? = inconclusive; . = no result given.

SMILES | HSF1 activator | HSF1 inh | Platelet DG rel | MPTP inh | HSP90 inh | dFosB act
CN(C)c1ccc(C(=O)N2CCCC(N3CCN(Cc4ccc5c(c4)OCO5)CC3)C2)cc1 (stereo not given) | -5 | -10 | 2 | 1 | -5 | -6
Cc1cc(NC(=O)CSc2nc3c([nH]c4ccccc43)c(=O)n2-c2cccc(C(F)(F)F)c2)no1 | -9 | -2 | 4 | 6 | -1 | -2
COc1ccc(/C(N)=N/OC(=O)/C=C/c2ccccc2)cc1 | 54* | 35 | 2 | 1 | 1 | -3
CNC(=O)Nc1cccc(-c2cc(-c3c(Cl)cccc3Cl)no2)c1 | 14 | 11 | 2 | 43 | 6 | -5
COc1ccccc1Oc1ccc2c(c1)C(=O)N(c1ccc(Br)c3cccnc13)C2=O | -81 | -75* | 1 | 35 | -1 | -3
Cc1nc2c(=O)n(C)c(=O)n(C)c2nc1Cl | 284* | 241 | 4 | 5 | 3 | -2
CCOC(=O)COc1ccc(/C=C/[N+](=O)[O-])c(OCC(=O)OCC)c1 | 197* | 161 | 1 | 0 | 2 | -11
COc1ccc(NS(=O)(=O)c2cc(NC(=O)[C@@H](NC(=O)c3ccccc3)C(C)C)ccc2C)cc1 | 18 | 3 | -5 | 2 | 3 | -12
COc1cc(Nc2c3ccccc3nc3ccccc23)cc(OC)c1OC | 21 | 13 | -6 | 1 | 3 | 44*
Cc1cc(/C=C(/C#N)c2cccc(Cl)c2)c(C)n1C | 67* | 32 | -5 | -1 | 1 | -2
Cc1ccc(C(NC(=O)NCCCN2CCOCC2)=C(Cl)Cl)cc1F | 69* | 31 | 3 | 7 | 2 | -5
O=C(CCl)N1N=C(c2cccs2)CC1c1ccco1 (stereo not given) | -95 | -94* | -4 | -1 | 2 | 1
CCOc1ccc2[nH]c(=O)c(CN(Cc3ccc(F)cc3)C(=O)c3ccco3)cc2c1 | 75* | 23 | 5 | -20 | -1 | -9
CC(C)Oc1ccc(S(=O)(=O)N2CCOCC2)cc1NC(=O)c1ccc(Cl)c(S(=O)(=O)N2CCOCC2)c1 | . | . | . | 0 | . | .
COc1ccc(C(=O)Nc2ccc(NC(=O)c3ccccn3)cn2)cc1 | 27 | 18 | 3 | 1 | -1 | -14
Cc1ccc(C(=O)Nc2ncc([N+](=O)[O-])s2)cc1 | -18 | 6 | 26 | 50 | 80* | -4
CC(=O)c1cccc(NC(=O)C2CC(=O)N(Cc3ccccc3)C2)c1 (stereo not given) | -6 | 3 | -4 | -2 | -2 | -7
Cc1nnc(NC(=O)c2cccc(F)c2)s1 | 10 | 2 | 24 | -2 | 0 | -6
CS(=O)(=O)c1nc(-c2ccco2)cc(C(F)(F)F)n1 | -73 | -74* | 6 | . | 3 | .
COc1ccc(N2CCN(S(=O)(=O)c3c(C)nc4sccn4c3=O)CC2)cc1 | -3 | -8 | 95* | -1 | -3 | -9
CCc1ccc(NC(=O)c2cc(C)on2)cc1 | 58* | 21 | -1 | -1 | 16 | -2
Cc1cccc(Nc2nc(N)c([N+](=O)[O-])c(N3CCCC(C)C3)n2)c1 (stereo not given) | 18 | -3 | 12 | 23 | 3 | 45*
O=C(NC1CCCN(Cc2ccccc2F)C1)c1cccs1 (stereo not given) | 62* | 32 | -20 | 0 | 2 | -6
Cc1ccc(NC(=O)Nc2c(Cl)cccc2Cl)cn1 | 24 | 3 | -5 | 0 | 0 | -3
C=CCc1ccc(OCc2ccc(C(=O)Nc3ccc(NC(C)=O)cc3)o2)c(OC)c1 | 57* | 27 | 4 | 0 | 2 | 7
SMILES | HSF1 activator | HSF1 inh | Platelet DG rel | MPTP inh | HSP90 inh | dFosB act
O=C(c1ccc(-c2nc3ccccc3s2)o1)N1CCN(c2ccccc2O)CC1 | 20 | 1 | -9 | 0 | 4 | -6
O=C(COC(=O)Cn1cnc2ccccc21)Nc1cc(S(=O)(=O)N2CCOCC2)ccc1Cl | 8 | -1 | 6 | 1 | 10 | -8
CCC(C)c1ccc(O)c(NC(=S)NC(=O)c2cccnc2)c1 (stereo not given) | 72* | 54 | -38 | 0 | -4 | -1
O=C(C[n+]1ccc(-c2nnc3n2CCCCC3)cc1)c1ccc(Cl)cc1 | -5 | -5 | 2 | 2 | 10 | 10
Cn1c(-c2nonc2N)nc2ccccc21 | -79 | -74* | 4 | 0 | -4 | 0
CC(=O)c1c(C)c(C)c2n1CCn1c(C)ccc1-2 | 5 | 3 | 0 | 6 | -4 | -5
CN(C)S(=O)(=O)c1cccc(NC(=S)NC23CC4CC(CC(C4)C2)C3)c1 | 5 | -2 | -1 | 26 | 2 | -1
CC1(C(=O)NS(=O)(=O)c2ccc(C#N)cc2)CCN1C(=O)Cc1ccsc1 (stereo not given) | . | . | . | 0 | . | .
CCOC(=O)N1CCC(=NNc2ccc(S(=O)(=O)N3CCOCC3)cc2[N+](=O)[O-])CC1 | 12 | 3 | 2 | 2 | -1 | -5
COc1ccccc1NC(=S)N=Nc1c(O)[nH]c2ccc(Br)cc12 | 86* | 78 | -2 | 8 | 3 | -6
CCOc1ccc(S(=O)(=O)N2CCN(C(=O)c3cc(C4CC4)nn3-c3ccccc3)CC2)cc1 | . | . | . | -2 | . | -11
COc1ccccc1N1C(=O)S/C(=C\c2cc(C)n(C)c2C)C1=O | 54* | 10 | 6 | 3 | 4 | -6
CC(C)NC(=S)n1cc(C(=O)c2cc(Cl)cc(Cl)c2O)cn1 | 0 | 2 | 3 | 0 | -4 | -11
Cc1ccc(C2=N/C(=C\N3CCCCC3)C(=O)O2)cc1 | 63* | 21 | -3 | 1 | 3 | -11
Cc1ccc(CNC(=O)CC2(CC3=NS(=O)(=O)c4ccccc4N3)CCCC2)cc1 | 16 | 14 | 3 | -3 | 7 | -5
COc1ccc(C(C(=O)NC2CCCCC2)N(Cc2cccnc2)C(=O)c2snc(C(N)=O)c2N)cc1 (stereo not given) | -5 | -7 | -1 | 2 | 3 | -22
COc1cc(C(=O)NCC2CCCO2)ccc1OCc1ccc(Cl)cc1Cl (stereo not given) | 72* | 53 | 7 | -4 | . | -23
Cc1cc(C)nc(SCc2ccc(C(=O)N/N=C3\CCCC(=O)C3)cc2)n1 | 2 | -1 | 0 | -1 | 3 | -11
Cc1c(CN(C)C)c2c(n1Cc1ccccc1)C(=O)c1ccc(Br)cc1-2 | -50 | -39 | -8 | -6 | 0 | 19*
COC(=O)c1ccc2c(=O)[nH]c(COC(=O)c3c(-c4ccccc4)noc3C)nc2c1 | 1 | 4 | 5 | -1 | . | -6
CCN(/C=N/c1sc2c(c1C#N)CCCCC2)CC | 60* | 29 | 0 | 0 | 0 | 0
O=c1[nH]nc(Br)c(=O)n1C(c1ccccc1)c1ccccc1 | . | . | . | 2 | . | -1
Cc1cc(C)nc(NC(=O)CCCC(=O)O)c1 | 9 | 0 | -2 | 0 | 0 | 7
COc1ccc(S(=O)(=O)NCC(c2ccc3c(c2)OCO3)N2CCOCC2)cc1 (stereo not given) | -25 | 0 | 5 | 0 | . | 0
CCn1c(=O)c2sccc2n(CC(=O)NCCC2=CCCCC2)c1=O | -6 | -2 | -8 | 1 | 2 | 4
CN(C)CCNc1ccc2ncn3c4ccc(O)cc4c(=O)c1c23 | . | . | . | -1 | . | 64*
